From PubChem BioAssay AID1782 (National Center for Advancing Translational Sciences (NCATS), 2009)
Inconclusive results are not listed. Calls of active or inactive are those of the source. The call rests on the fitted dose curve; in most records, active means well fitted curve in the direction sought with a large enough effect; inconclusive means small, poorly fitted or top-dose-only effect, or another doubt; inactive means no such curve, though single readings can be large or run the other way.

Target: Pyruvate kinase PKLR (Homo sapiens) (UniProt P30613)
Sequence (P30613 whole entry, looked up): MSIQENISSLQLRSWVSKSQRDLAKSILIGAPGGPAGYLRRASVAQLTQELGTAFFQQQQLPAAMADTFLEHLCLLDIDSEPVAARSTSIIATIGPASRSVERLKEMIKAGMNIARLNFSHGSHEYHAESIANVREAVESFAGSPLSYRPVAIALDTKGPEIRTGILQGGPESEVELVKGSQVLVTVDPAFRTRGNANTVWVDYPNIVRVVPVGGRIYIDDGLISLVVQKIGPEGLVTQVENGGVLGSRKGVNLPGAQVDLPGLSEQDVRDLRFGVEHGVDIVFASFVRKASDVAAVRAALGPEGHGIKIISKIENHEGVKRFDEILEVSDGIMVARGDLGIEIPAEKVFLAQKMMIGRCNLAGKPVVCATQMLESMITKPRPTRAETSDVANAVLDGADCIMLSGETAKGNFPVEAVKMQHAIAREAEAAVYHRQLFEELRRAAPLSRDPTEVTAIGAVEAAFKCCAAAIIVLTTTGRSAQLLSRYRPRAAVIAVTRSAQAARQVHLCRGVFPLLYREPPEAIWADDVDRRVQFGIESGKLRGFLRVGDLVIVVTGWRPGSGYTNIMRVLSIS
Experiment: Confirmation Concentration-Response Assay for Activators of Human Reticulocyte Pyruvate Kinase
Conditions: purified hPK-R, Kinase-Glo ATP luminescence, 1 h; series mostly up to 57.5 µM; activity change, positive = activation: at the top concentration
Description: Confirmatory assay NIH Chemical Genomics Center [NCGC] Wael M. Rabeh, Lyudmila Nedyalkova and Hee-Wan Park [Structural Genomics Consortium, 100 College St. Toronto, Ontario, Canada] NCGC Assay Overview: Human pyruvate kinase reticulocyte (hPK-R) enzyme was supplied as a highly purified (>95% pure) preparation from Structural Genomics Consortium in Toronto (Ontario, Canada) and assayed for its ability to generate ATP from ADP using phosphoenolpyruvate (PEP) as a substrate. ATP generation was detected in a coupled reaction by luciferase-mediated luminescence, an ATP-dependent process. Pyruvate kinase substrates, PEP and ADP, were present in the assay at Km and approximately 10-fold below Km respectively. The enzyme was assayed at an intermediate level of activity to screen for both inhibitors and activators.
NCGC Assay Protocol Summary for R-isoform Three uL of substrate mix (at r.t.) in assay buffer (50 mM Imidazole pH7.2, 50 mM KCl, 7 mM MgCl2, 0.01% Tween 20, 0.05% BSA) was dispensed into white solid bottom 1,536 well microtiter plates so that the final concentrations of substrates in the assay were 0.1 mM ADP and 0.5 mM PEP. 23 nL of compound were delivered by a pin tool and 1 uL of enzyme mix (final concentration of 0.1 nM) in assay buffer (4 degree Celsius) was added. Plates were incubated at room temperature for 1 hour. Two uL of detection mix (Kinase-Glo, Promega; at 4 degree Celsius protected from light) was added and luminescence read by a ViewLux (Perkin Elmer) at 1 second exposure/plate. Data were normalized to the uninhibited (row 31). Additionally, a no enzyme and 5-fold enzyme control was dispensed in row 32, split equally between the two conditions.

Activity change, positive = activation, inactive:
O=S(=O)(c1ccc(Cl)cc1)N1CCN(S(=O)(=O)c2ccc3c(c2)OCCO3)CC1 -2.24%, CC(=O)c1cc2c(s1)c1cnn(Cc3ccccc3F)c(=O)c1n2C 3.32%, Cc1cc2c(s1)c1cnn(Cc3ccc(C)c(F)c3F)c(=O)c1n2C 0.141%, CCn1c2cc(C)sc2c2cnn(Cc3ccccc3F)c(=O)c21 -6.91%, O=S(=O)(NCCNS(=O)(=O)c1c(F)cccc1F)c1ccc2c(c1)OCCO2 10.2%, CCCc1cc(F)c(S(=O)(=O)N2CCN(S(=O)(=O)c3ccc4c(c3)OCCO4)CC2)cc1F -0.771%, Cc1cc2c(s1)c1cnn(Cc3c(F)cccc3Cl)c(=O)c1n2C 1.3%, COc1ccc(Cn2ncc3c4sc(C)cc4n(C)c3c2=O)cc1 2.35%, O=S(=O)(c1ccc2c(c1)OCO2)N1CCN(S(=O)(=O)c2c(F)cccc2F)CC1 -5.58%, Cc1cc2c(s1)c1c(C)nn(Cc3ccccc3F)c(=O)c1n2C 2.83%, O=C(c1ccc2c(c1)OCCO2)N1CCN(S(=O)(=O)c2c(F)cccc2F)CC1 -13.7%, Cn1c2cc(CO)sc2c2cnn(Cc3ccccc3F)c(=O)c21 1.01%, Cc1cc2c(s1)c1cnn(Cc3ccccc3)c(=O)c1n2C 0.949%, Cc1cc2c(s1)c1cnn(Cc3ccccc3Cl)c(=O)c1n2C -2.54%, Cn1c2cc(S(C)=O)sc2c2cnn(Cc3ccccc3F)c(=O)c21 (stereo not drawn) -8.85%, CSc1cc2c(s1)c1cnn(Cc3ccccc3F)c(=O)c1n2C -10.3%, O=C(c1c(F)cccc1F)N1CCN(S(=O)(=O)c2ccc3c(c2)OCCO3)CC1 -15.6%, Cc1cc2c(s1)c1cnn(Cc3ccc(Cl)cc3)c(=O)c1n2C 4.3%, Cc1cc2c(s1)c1cnn(Cc3ccc(F)c(F)c3F)c(=O)c1n2C -17.7%, COC(=O)c1cc2c(s1)c1cnn(Cc3ccccc3F)c(=O)c1n2C -2.06% [at 28.7 µM], CCCCCn1ncc2c3sc(C)cc3n(C)c2c1=O -3.84%

Potency, inactive:
Cc1cc2c(s1)c1cnn(Cc3ccccc3F)c(=O)c1n2C, COc1ccc(S(=O)(=O)N2CCN(S(=O)(=O)c3ccc(OC)cc3)CC2)cc1
